# Among all 71,000 compounds or so, about 310 (0.44%) were called active. Roughly 5% stayed inconclusive and do not appear here. For the sample, actives were picked, then their nearest neighbours and some compounds at random. Unmarked numbers belong to inactive results. The call rests on the fitted dose curve; in most records, active means well fitted curve in either direction with a large enough effect; inconclusive means small, poorly fitted or top-dose-only effect, or another doubt; inactive means flat fitted curve, though single readings scatter.
# Tested on: Hsp90 C-terminal peptide / TPR2A (Hop) interaction, human
# Test: qHTS Assay for Disrupters of an Hsp90 Co-Chaperone Interaction
# Settings: AlphaScreen TPR2A-His6 binding biotin-Hsp90 C-terminal peptide; series mostly up to 57 µM; activity change, negative = inhibition: at the top concentration
# Text: NIH Chemical Genomics Center [NCGC]
# NIH Molecular Libraries Screening Centers Network [MLSCN]
# Hsp90 (heat shock protein 90) is the essential molecular chaperone and it accounts for 1-2% of all cytosolic proteins and is critical for the activity of diverse cellular proteins that are involved in a variety of cellular processes, including development, cell cycle, and steroid hormone signaling. Its client proteins include signaling kinases such as IGF1R, Akt, v-Src, Raf-1; regulators of cell survival such as Bcr-Abl; and transcription factors such as mutated p53, estrogen and progesterone receptors. Hsp90 has emerged as an important target for cancer treatment due to its essential role in maintaining transformation and regulating the function of oncogenic signaling proteins.
# The in vivo function of Hsp90 is regulated by the binding and hydrolysis of ATP at its N-terminal. Geldanamycin binds to ATP site and inhibit Hsp90 function. Geldanamycin and its analogues are under clinical trials in cancer patients.
# This domain contains the binding site for tetratricopeptide repeat (TPR) domains on HOP (Hsp Organizing Protein). TPR is a structural motif used by a significant number of cochaperones by which the in vivo function of Hsp90 is regulated. TPR2A on HOP binds specifically to MEEVD motif of the C-terminal of Hsp90.
# A homogeneous AlphaScreen is developed to assess the interaction between TPR2A and MEEVD motif of the C-terminal of Hsp90 by using the isolated TPR2A domain and a synthesized 20mer Hsp90 C terminal peptide. AlphaScreen is two bead-based proximity-dependent chemical energy transfer luminescent assay platform. TPR2A-His-6 and biotinylated Hsp90 C terminal peptide will bring streptavidin donor beads and nickel chelate acceptor beads to a proximity range (less than 200 nm), and subsequently lead a chemical luminescent reaction upon exciting donor beads with 680 nm laser. Inhibition of TPR2A and MEEVD motif interaction by small molecules could attenuate or abolish this chemical luminescent reaction.
# Counter screening: Biotinylated-His-6 (PerkinElmer) can be utilized as a counter screen, as it serves as a linker to bring streptavidin beads and nickel chelate beads together. The counter screen can exclude alpha screen platform false positives due to small molecules being metal chelators, biotin analogues and imidazole analogues, or due to interfering with oxygen release from donor beads. Such an assay should be utilized to qualify any activity observed in this screen.
# NCGC Assay Protocol Summary:
# The assay was performed on 1536-well white plate (untreated solid bottom). Liquids were dispensed by 1536-well plate washer (Kalypsys, San Diego, CA). Plates were read on EnVision (PerkinElmer, Boston, MA).TPR2A-His6 was produced using a bacteria expression system and purified using a well developed method (Ghosh et al., 2000). Hsp90 C terminal 20-mer peptide with or without an N-terminal biotin group are synthesized using automated solid phase synthesis by the Yale Keck facility. The composition of assay buffer was (in mM) 25 HEPES, 100 KCl, 2 MgCl2 and 2 DTT; 0.1% BSA and 0.01% Tween-20. TPR2A-His6 binding to biotin-Hsp90 will bring streptavidin donor beads and nickel chelate acceptor beads (PerkinElmer) together and can be measured by Alpha reading by EnVision (PerkinElmer). Free Hsp90 blocks biotin-Hsp90 binding to TPR2 and serves as a positive control in the current asssay.
# The assay was performed at room temperature. All compounds were screened as titrations from […] to 46 uM final concentration. The assay was performed in 1536-well format plates (untreated white solid bottom, Corning Inc.) as follows:
# Sequence,Parameter,Value,Description
# 1,Reagent,3 uL TPR2A-His6,Final concentration was 5nM
# 2,Compound,23 nL,Final titration was from 0.7 nM to 46 uM
# 3,Time,15 minutes,Room temperature
# 4,Reagent,1 uL biotin-Hsp90,With and without free Hsp90. Final concentration was 10 nM for biotin-Hsp90 and 10uM for free Hsp90.
# 5,Time,1 hour,Room temperature
# […]
# On the % scale 0 is the no-effect control and ±100 the full control effect; potency means the concentration at half of the fitted maximal effect.
SMILES,"activity change, negative = inhibition",Potency
C[C@@H]1O[C@@H](O[C@@H]2[C@@H](O)[C@H](OCCc3ccc(O)c(O)c3)O[C@H](CO[C@@H]3O[C@H](CO)[C@@H](O)[C@H](O)[C@H]3O)[C@H]2OC(=O)/C=C/c2ccc(O)c(O)c2)[C@H](O)[C@H](O)[C@H]1O,-0.838%,
S=c1c2[nH]cnc2ncn1CCSc1ncnc2nc[nH]c12,-3.58% [at 11 µM],
COC(=O)c1c(-c2ccc(C)cc2)csc1N,-5.56%,
COCCn1c(=O)c(-c2cccs2)nc2cncnc21,-3.38%,
Cc1cc(=O)[nH]c(SCC(=O)N2c3ccccc3CC2C)n1 (configuration not stated),3.13%,
CCOc1c(OC)cc(C2C(C#N)=C(N)Oc3n[nH]c(-c4ccncc4)c32)cc1OC (configuration not stated),-6.32%,
CCN(Cc1ccncc1)C(=O)[C@@H](CO)c1ccccc1,inactive,
O=C(O)c1ccc(COCC(F)(F)F)cc1,-3.8%,
COC(=O)C1(C)C=CCN1C(=O)c1ccccc1 (configuration not stated),-3.13%,
COCCNc1ccnc(-c2cccc(NS(C)(=O)=O)c2)n1,-3.91%,
O=C(c1ccco1)N1CCC2(CC1)CCN(c1ncccn1)CC2,0.252%,
CCC(C)(NC(=O)c1ccccn1)C(=O)NC1CCCCC1 (configuration not stated),-3.12%,
NS(=O)(=O)c1ccc(NS(=O)(=O)/C=C/c2ccccc2)cc1,0.079%,
CCOC(=O)N1CCN(C(=O)c2cc3c(ccc4ccccc43)oc2=O)CC1,-0.382%,
ON=C1/C(=N\O)CC2(C/C1=N/O)OCCO2,,12.6 µM (active)
CCOC(=O)CSc1nnc(CNc2ccc(F)cc2)o1,-0.588%,
O=C(c1ccncc1)N1CCC2(CCN(Cc3cc(C(F)(F)F)cc(C(F)(F)F)c3)CC2)CC1,-0.985%,
C[C@]1(O)CC[C@H]2[C@H]3CC=C4N5CCN=C5CC[C@@]4(C)[C@H]3CC[C@@]21C,-4.96% [at 11 µM],
COc1ccc2oc(=O)c(C(=O)N3CCN(c4ccccc4F)CC3)cc2c1,-5.42%,
O=c1c(-c2cccs2)nc2cnc(Oc3ccccc3)nc2n1-c1ccccc1,-6.73%,
CCOC(=O)c1[nH]cnc1C(=O)NC1CCCCC1,-5.53%,

SMILES,"activity change, negative = inhibition",Potency
N#Cc1cccc(-c2nc3cnc(N4CCNCC4)nc3n(C3CC3)c2=O)c1,-4.38%,
O/N=C1\CC2(Cc3nonc31)OCCO2,-2.81%,
COC(=O)[C@@]1(Cc2ccc(OC)cc2)[C@H]2c3cc(C(=O)N4CCCC4)n(Cc4ccc(OC(F)(F)F)cc4)c3C[C@H]2CN1C(=O)c1ccccc1,-21%,
CCNc1ncc2ncc(=O)n(CCc3ccccc3)c2n1,-2.48%,
c1ccc2c(c1)-c1ccccc1C2N1CC2CCC(CC2)C1,2.37% [at 11 µM],
CN(C)CCCn1c2ccccc2c2cnccc21,-5.16% [at 11 µM],
CSc1ccc(S(=O)(=O)Nc2cccc(F)c2)cc1,-0.401%,
Clc1ccc(C(c2ccc(Cl)cc2)n2cc[n+](C[C@@H](OCc3ccc(Cl)cc3Cl)c3ccc(Cl)cc3Cl)c2)cc1,-23.7%,
O=c1c(CCc2ccccc2)nc2cncnc2n1C1CC1,-2.81%,
CC(=O)Nc1ccc(S(=O)(=O)N2CCC(N(C)CCC(C)C)CC2)cc1,-3.29%,
CO[C@@H]1/C=C\O[C@]2(C)Oc3c(C)c(O)c4c(O)c(c(CN(C)C)c(O)c4c3C2=O)NC(=O)/C(C)=C\C=C[C@@H](C)[C@@H](O)[C@H](C)[C@@H](O)[C@H](C)[C@H](OC(C)=O)[C@@H]1C,-3.79% [at 11 µM],
CCC[C@H]1C(=O)N2C(N(C)C)=Nc3ccc(C)cc3N2C1=O,-4.06% [at 26 µM],
COc1ccc(-c2nc3cnc(OC)nc3n(Cc3ccc(F)cc3)c2=O)cc1,-3.6%,
CCOC(=O)C(CCOc1cccc(CC)c1)C(=O)OCC,,25.1 µM [activator] (active)
c1ccc2sc(SCCSc3nc4ccccc4s3)nc2c1,2.87% [at 11 µM],
COc1ccc(CN2C(=O)CN=C2Nc2ccc(C)cc2C)cc1,-1.44%,
COc1cc(C2C(C#N)=C(N)Oc3n[nH]c(-c4ccccn4)c32)cc(OC)c1OC (configuration not stated),,25.1 µM (active)
N#CCCn1c(=O)c(-c2cc(F)cc(F)c2)nc2cnc(Oc3ccccc3)nc21,-22.8%,
C[C@H](CCC(=O)O)[C@H]1CC[C@@H]2[C@H]3CC[C@H]4C[C@H](O)CC[C@@]4(C)[C@@H]3CC[C@@]21C,-0.844% [at 11 µM],
O=C1c2ccccc2C(=O)C1c1ccccc1,-2.02% [at 26 µM],
O=C(O)[C@@H]1[C@@H](C(=O)O)[C@]23C[C@@]2(C(=O)O)[C@]2(C(=O)O)CCC3=C3CCCC312,0.013% [at 11 µM],

SMILES,"activity change, negative = inhibition",Potency
CCCc1cc(=O)[nH]c(SCC(=O)OCc2ccccc2)n1,-3.02%,
Cc1cccc(CNc2cc(-c3ccccc3Cl)ncn2)c1,6.04%,
OC(COc1ccc2ccccc2c1)CN1CCOCC1 (configuration not stated),1.54%,
CCCn1c(=O)c2[nH]c(-c3ccc(OCC(=O)NCCN)cc3)nc2n(CCC)c1=O,-19.8%,
COc1ccccc1CNc1ccnc(-c2c(C)noc2C)n1,3.49%,
COc1ccc2[nH]cc(CCNc3ncnc4ccc(-c5ccccc5CN(C)C)cc34)c2c1,-21.4%,
Oc1c(C(c2ccccn2)N2CCOCC2)ccc2cccnc12 (configuration not stated),,2 µM (active)
O=C(c1ccco1)N1CCC2(CC1)CN(c1ncccn1)C2,-0.544%,
Cc1ccnc(NC(=O)c2ccc(NC(=O)c3ccco3)cc2)c1,-4.27%,
CCCCC/C=C/C=C/C=O,0.076%,
C=CCNC(=O)CCCOc1cccc(C)c1,-6.77% [at 11 µM],
CC(C)NC(=O)N1CCCC2(CCN(C(=O)c3cccn3C)CC2)C1,-1.72%,
COc1cccc(Cn2c(=O)c(-c3ccccc3)nc3cnc(OC)nc32)c1,-0.069%,
Cc1noc(C)c1-c1cc(NCc2cccnc2)ncn1,-0.41%,
Brc1cc(Br)c(Oc2cc(Br)c(Br)cc2Br)cc1Br,12.2%,
Clc1ccc(Cc2nnc(-c3cccs3)o2)cc1,12.2%,
O=C(Nc1cccc(F)c1)N1CC2(CCN(C(=O)c3csnn3)CC2)C1,1.12%,
COc1cccc(-n2c(SCC(=O)NC3CCCCC3)nc3n[nH]c(C)c3c2=N)c1,-1.24%,
N#Cc1ccccc1-c1ccc2ncnc(NCc3cccnc3)c2c1,-3.83%,
Cc1ccc(/C(=C/CN2CCCC2)c2ccccn2)cc1,inactive,

# Reference: PubChem BioAssay AID595 (National Center for Advancing Translational Sciences (NCATS), 2007)
